SMILES strings stand for the structures. Active and inactive are the calls of the source.

This note sets out measurements from PubChem BioAssay.

The subject of assay [1] is Human papillomavirus type 1a protein E7 (residues 44-93). Put plainly: small molecules binding HPV E7 44-93 – biochemical, small-molecule microarray, residues 44-93, 635 nm fluorescence, primary screen (AID 1108).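 Further: E7 fragment applied at 1 µg/mL in TBST for 1 h at 4 C; score combines spot fluorescence with its signal to noise ratio.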 The settings on record: fluorescence 635 nm, higher = more signal.
Assay [2] in a line: hepatitis C replication reporter changes, two-sided – Huh7 cells, luciferase reporter, HCV replication inhibitor project, primary screen (AID 1109).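 Further: huh7 hepatoma cells harbouring a luciferase neomycin HCV replicon reporter; luciferase luminescence as measure of HCV replicon replication; test concentration not given here.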 Particulars: Huh7 HCV replicon luciferase reporter, 48 h; higher = more signal.
In assay [3] the target is Left-right determination factor 2 (Homo sapiens) (UniProt O00292). As to the kind of experiment: small molecules binding LEFTY2 protein – biochemical, small-molecule microarray, 635 nm fluorescence scan, primary screen (AID 1110). The settings on record: higher = more signal.
The target in assay [4] is Calmodulin-1 (Homo sapiens) (UniProt P0DP23). As to the kind of experiment: small molecules binding calmodulin-1 with EGTA – biochemical, small-molecule microarray, Cy5-labelled CALM1, profiling panel (AID 1111).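 Further: labelled calmodulin applied in Tris saline Tween buffer holding calcium plus EGTA and DTT.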 The settings on record: Cy5-CALM1 binding fluorescence, higher = more signal.
For assay [5] the target is unchanged. Put plainly: small molecules binding Ca-loaded calmodulin-1 – biochemical, small-molecule microarray, Cy5-labelled CALM1, plus calcium, artefact control for SMM control-protein annotation, profiling panel (AID 1112).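 Further: score merges spot fluorescence with signal to noise from triplicate slides.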 The settings on record: Cy5-CALM1 binding fluorescence, higher = more signal.
Assay [6] is described as follows: probe aWnt5a binding to arrayed compounds – biochemical, biotinylated probe, 635/667 nm fluorescence, primary screen (AID 1113).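 Further: score merges 667 nm fluorescence intensity with signal-to-noise per printed feature.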 The settings on record: small-molecule microarray, higher = more signal.
Assay [7] is described as follows: probe aShh binding to arrayed compounds – biochemical, biotinylated probe, 635/667 nm fluorescence, primary screen (AID 1114).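 Further: probe is biotin-labelled aShh protein from a stem cell growth factor screen; measures binding of labelled protein to compounds printed on the slide; score merges feature fluorescence at 667 nm with signal-to-noise.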 The settings on record: small-molecule microarray, higher = more signal.
The nature of assay [8]: probe aNog binding to arrayed compounds – biochemical, biotinylated probe, 635/667 nm fluorescence, primary screen (AID 1115).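 Further: probe is biotinylated aNog protein used at 0.15 µg/mL for 1 h at 4 C; z-score combines 667 nm fluorescence of each spot with its signal to noise.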 Particulars: small-molecule microarray, higher = more signal.
Assay [9] addresses Torsin-1A-interacting protein 1 (Homo sapiens) (UniProt Q5JTV8). Put plainly: compound microarray binding of lysate hLAP1 – cell lysate, small-molecule microarray, COS7 lysate, 635/667 nm fluorescence, primary screen (AID 1116). Particulars: 635 nm fluorescence, higher = more signal.
The target in assay [10] is Alpha-bungarotoxin (Bungarus multicinctus) (UniProt P60615). As to the kind of experiment: compounds binding labelled alpha-BTX control protein – biochemical, small-molecule microarray, Alexa647 label, 635/667 nm fluorescence, artefact control for SMM control protein annotation, profiling panel (AID 1117). The settings on record: alpha-BTX-A647 binding fluorescence, higher = more signal.

The next assay deals with Albumin (Bos taurus) (UniProt P02769). Put plainly: compounds binding labelled BSA control protein – biochemical, small-molecule microarray, Alexa647 label, 635/667 nm fluorescence, artefact control for SMM control protein annotation, profiling panel (AID 1118).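 Further: score merges 667 nm emission intensity and signal-to-noise per printed compound spot.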 Particulars: BSA-A647 binding, fluorescence 635 nm, higher = more signal.
Assay [11] can be described thus: probe aXIP binding to arrayed compounds – biochemical, NeuroSMM set, 635/667 nm fluorescence, primary screen (AID 1119).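 Further: probe is the protein aXip251-270 applied at 1 µg/mL to compound-printed slides; binding of probe to printed compounds measured as 667 nm fluorescence plus signal to noise.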 Particulars: small-molecule microarray, higher = more signal, called active from +8 up or from −8 down.
Assay [12] in a line: probe aNOTCH3 binding on compound microarray – biochemical, small-molecule microarray, 635/667 nm fluorescence, primary screen (AID 1120).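 Further: probe is a biotin-tagged antibody raised against NOTCH3 rather than NOTCH3 protein; score merges spot fluorescence near 667 nm with spot signal to noise.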 The settings on record: higher = more signal.
Assay [13] is described as follows: probe aNOTCH2 binding on compound microarray – biochemical, small-molecule microarray, 635/667 nm fluorescence, primary screen (AID 1121).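 Further: score merges feature fluorescence read at 667 nm with its signal to noise.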 The settings on record: higher = more signal.
The target in assay [14] is Carbonic anhydrase 2 (Homo sapiens) (UniProt P00918). As to the kind of experiment: compounds binding carbonic anhydrase 2 – biochemical, small-molecule microarray, Alexa647-labelled CAII, profiling panel (AID 1122). The settings on record: CAII-A647 binding fluorescence, higher = more signal.
Assay [15] in a line: COS7 lysate on small-molecule microarray, probe aHis, 635 nm (AID 1123).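 Further: z-score combines 667nm fluorescence intensity with signal-to-noise per printed compound spot.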 Particulars: COS7 cell lysate, fluorescence, higher = more signal.
Assay [16] can be described thus: probe aLAP1 signal on lysate-treated microarray – cell lysate, small-molecule microarray, COS7 lysate, primary screen (AID 1124).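 Further: lysate comes from COS7 cells expressing LAP1 and is applied at 0.3 µg/mL; score merges spot fluorescence near 667 nm with signal-to-noise over triplicate slides.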 The settings on record: probe aLAP1, fluorescence, higher = more signal.
The next assay concerns Sam68 (KHDRBS1). Put plainly: compounds binding KHDRBS1 protein – biochemical, small-molecule microarray, 635 nm fluorescence, primary screen (AID 1125).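 Further: score merges 667 nm channel intensity with signal to noise over triplicate slides.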 The settings on record: higher = more signal.
Assay [17] concerns Chordin-like protein 2 (CHRDL2). Put plainly: compounds binding chordin-like 2 – biochemical, small-molecule microarray, 635 nm fluorescence, primary screen (AID 1126).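 Further: printed compound slides probed with Chrdl2 protein at 4 µg/mL for 1 h at 4 C; score merges 667 nm emission intensity with signal to noise over three replicate slides.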 The settings on record: fluorescence 635 nm, higher = more signal.
Assay [18] addresses Concanavalin-A (Canavalia ensiformis) (UniProt P02866). As to the kind of experiment: compounds binding concanavalin A lectin – biochemical, small-molecule microarray, Alexa647 label, 635 nm, artefact control for SMM control protein annotation, primary screen (AID 1127).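 Further: z combines 667 nm emission intensity with signal-to-noise across three replicate slides.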 Particulars: ConA-A647 binding fluorescence, higher = more signal.

Chain of Torsin-1A-interacting protein 1 (Homo sapiens) (Q5JTV8 whole entry, looked up): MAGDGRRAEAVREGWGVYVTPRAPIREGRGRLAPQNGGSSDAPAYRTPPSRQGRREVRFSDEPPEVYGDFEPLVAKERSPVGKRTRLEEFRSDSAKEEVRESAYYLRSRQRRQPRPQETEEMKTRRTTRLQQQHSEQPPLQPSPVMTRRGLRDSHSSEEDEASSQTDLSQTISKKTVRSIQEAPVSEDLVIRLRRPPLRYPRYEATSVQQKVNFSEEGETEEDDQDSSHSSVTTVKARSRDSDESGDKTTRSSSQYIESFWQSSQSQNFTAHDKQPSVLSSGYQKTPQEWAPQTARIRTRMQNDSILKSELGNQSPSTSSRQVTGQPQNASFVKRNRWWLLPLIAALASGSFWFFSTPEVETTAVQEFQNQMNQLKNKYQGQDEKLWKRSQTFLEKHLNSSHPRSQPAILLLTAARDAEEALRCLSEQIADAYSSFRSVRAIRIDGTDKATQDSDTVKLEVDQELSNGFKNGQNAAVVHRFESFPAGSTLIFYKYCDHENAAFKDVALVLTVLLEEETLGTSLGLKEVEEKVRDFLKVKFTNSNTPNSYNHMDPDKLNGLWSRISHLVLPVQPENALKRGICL
Chain of Alpha-bungarotoxin (Bungarus multicinctus) (P60615 whole entry, looked up): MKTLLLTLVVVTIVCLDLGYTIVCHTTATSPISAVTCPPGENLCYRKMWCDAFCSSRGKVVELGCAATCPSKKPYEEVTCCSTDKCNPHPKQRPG
Chain of Left-right determination factor 2 (Homo sapiens) (O00292 whole entry, looked up): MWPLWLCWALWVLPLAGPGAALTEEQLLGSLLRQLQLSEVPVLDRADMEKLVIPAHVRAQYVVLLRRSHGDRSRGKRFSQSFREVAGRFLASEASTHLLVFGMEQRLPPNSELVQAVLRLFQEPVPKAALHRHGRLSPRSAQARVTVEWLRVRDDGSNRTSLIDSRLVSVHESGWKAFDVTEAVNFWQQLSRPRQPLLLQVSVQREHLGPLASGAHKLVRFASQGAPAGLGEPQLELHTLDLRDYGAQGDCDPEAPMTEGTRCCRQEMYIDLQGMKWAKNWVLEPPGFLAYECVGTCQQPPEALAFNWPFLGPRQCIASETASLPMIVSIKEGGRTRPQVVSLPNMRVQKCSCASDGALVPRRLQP
Chain of Albumin (Bos taurus) (P02769 whole entry, looked up): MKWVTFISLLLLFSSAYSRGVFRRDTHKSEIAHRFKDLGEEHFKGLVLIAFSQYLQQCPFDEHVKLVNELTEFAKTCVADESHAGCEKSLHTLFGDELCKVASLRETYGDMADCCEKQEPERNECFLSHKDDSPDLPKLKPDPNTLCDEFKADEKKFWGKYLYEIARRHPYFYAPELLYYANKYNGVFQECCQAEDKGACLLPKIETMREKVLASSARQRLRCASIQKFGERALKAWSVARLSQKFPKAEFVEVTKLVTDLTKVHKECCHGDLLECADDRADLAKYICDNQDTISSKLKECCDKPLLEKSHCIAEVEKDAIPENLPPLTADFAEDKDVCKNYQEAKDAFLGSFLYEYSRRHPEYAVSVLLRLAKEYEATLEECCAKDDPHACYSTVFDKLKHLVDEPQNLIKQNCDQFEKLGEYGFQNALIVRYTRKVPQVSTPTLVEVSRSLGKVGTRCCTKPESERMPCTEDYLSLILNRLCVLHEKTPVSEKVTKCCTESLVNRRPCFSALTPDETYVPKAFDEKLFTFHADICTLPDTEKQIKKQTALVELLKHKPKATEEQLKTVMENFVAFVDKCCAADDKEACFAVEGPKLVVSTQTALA
Chain of Concanavalin-A (Canavalia ensiformis) (P02866 whole entry, looked up): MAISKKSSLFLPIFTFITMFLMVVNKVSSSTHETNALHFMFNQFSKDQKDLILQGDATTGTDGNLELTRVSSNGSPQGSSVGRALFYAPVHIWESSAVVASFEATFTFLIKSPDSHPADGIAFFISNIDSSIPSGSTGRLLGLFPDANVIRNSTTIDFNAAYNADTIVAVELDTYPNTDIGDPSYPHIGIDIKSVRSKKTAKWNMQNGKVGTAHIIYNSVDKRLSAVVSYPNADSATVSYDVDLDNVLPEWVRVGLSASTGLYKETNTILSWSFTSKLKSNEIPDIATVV

On to `COc1cc(OC)c(C(O)C2C=CC3C(=O)NC(=O)C3N2Nc2ccccn2)cc1Br` (stereo not given), for which the composite z-score in assay [1] is 0.19; in assay [3] it was 0.586; in assay [4] it was 0.0037; in assay [5] it was -0.107; in assay [6], -0.0684; in assay [7], -0.0769. The composite z-score is -0.461 in assay [8]; 1.17 in assay [9]; 0.484 in [10]; -0.257 in the assay with Albumin (Bos taurus); -0.0026 in assay [12]; -0.0598 in [13]. Further, the composite z-score came to 0.819 in assay [14]; 0.973 in assay [15]; 0.487 in assay [16]; 0.755 in the assay with Sam68 (KHDRBS1); 1.02 in assay [17]; 0.747 in [18]. Further, the z-score in assay [2] was determined as 0.742. Further, the composite Z-score in assay [11] was 0.172 (inactive).

On to `CC(C)[C@@H](C(=O)O)n1cc(C2(O)CCCCC2)nn1`, for which the composite z-score in [1] is 0.875; in assay [3], 0.21; in [4], 0.539; in assay [5] it was 0.0141; in assay [6], -0.201; in assay [7] it was -0.0738. Also, the composite z-score in [8] was -0.0809; in assay [9] it was 0.563; in assay [10], 0.184; with Albumin (Bos taurus), 0.641; in [12] it was 0.089; in assay [13], -0.161. Further, the composite z-score is 0.0232 in assay [14]; 0.303 in assay [15]; 0.0595 in [16]; 1.01 with Sam68 (KHDRBS1); -0.121 in assay [17]; 1.04 in assay [18]. The z-score in [2] was -0.465. Also, in assay [11], the composite Z-score is -0.283 (inactive).

Take `CC(C)=CCCC(C)=CC(O)C1C=CC2C(=O)N(c3ccccc3)C(=O)C2N1Nc1ccc(C(C)C)cc1` (stereo not given): the composite z-score in assay [1] was 1.45; in [3], -0.0675; in [4] it was 0.943; in assay [5] it was 0.415; in assay [6] it was 0.163; in assay [7], 0.0839. Besides, the composite z-score in assay [8] was found to be 1.6; in assay [9], 0.203; in [10], 0.925; with Albumin (Bos taurus) it was 0.792; in [12] it was 0.282; in assay [13] it was 0.0683. In addition, the composite z-score is 0.465 in assay [14]; 2.32 in assay [15]; -0.519 in assay [16]; 1.23 in the assay on Sam68 (KHDRBS1); -1.01 in assay [17]; 1.09 in [18]. Moreover, the z-score in assay [2] is -0.0821. In addition, the composite Z-score in assay [11] was 0.415 (inactive).

Regarding `C=CCNC(=O)[C@H]1[C@@H]2C(=O)O[C@@H](c3ccccc3)[C@@H](c3ccccc3)N2[C@@H](c2ccc(O)cc2)[C@]12C(=O)Nc1ccc(C#CCCO)cc12`, the composite z-score is -0.336 in [1]; 0.185 in assay [3]; -0.314 in assay [4]; 0.107 in assay [5]; -0.124 in assay [6]; 0.0982 in assay [7]. In addition, the composite z-score is -0.161 in assay [8]; -0.428 in [9]; -0.503 in assay [10]; 0.138 with Albumin (Bos taurus); -0.112 in assay [12]; -0.198 in [13]. The composite z-score in assay [14] was 0.656; in assay [15], -0.0099; in assay [16], 0.75; in the assay on Sam68 (KHDRBS1), -0.319; in assay [17], -0.559; in assay [18] it was -0.065. Moreover, in assay [2], the z-score was found to be 0.142. Besides, the composite Z-score in assay [11] was -0.157 (inactive).

Take `NCCCCCCNC(=O)[C@H]1C[C@H]2C(=O)N[C@@H](Cc3ccccc3)C(=O)N2[C@H]1c1cccc(OCCO)c1`: the composite z-score in assay [1] was 0.694; in assay [3], 0.146; in assay [4], 2.14; in assay [5], 0.857; in assay [6], -0.0718; in [7] it was 0.356. The composite z-score in assay [8] is 0.0574; in assay [9] it was 1.6; in assay [10], 0.576; with Albumin (Bos taurus), 0.845; in assay [12] it was 0.0657; in [13] it was -0.0712. Besides, the composite z-score in assay [14] was 0.788; in assay [15], 0.446; in assay [16] it was 0.464; in the assay on Sam68 (KHDRBS1), 0.58; in assay [17] it was -0.431; in assay [18] it was 1.03. Moreover, in assay [2], the z-score is 0.794. Further, the composite Z-score in assay [11] is -0.336 (inactive).

Turning to `O=C(O)[C@@]1(CCS(=O)(=O)c2ccccc2)N=C(c2ccc(OCCCO)cc2)O[C@H]1c1ccccc1`, the composite z-score in assay [1] was 1.32; in assay [3] it was -0.665; in [4], 2.47; in assay [5], 0.967; in [6] it was -0.0084; in [7] it was 0.0639. The composite z-score in [8] was 1.1; in [9] it was 1.08; in assay [10], 0.524; with Albumin (Bos taurus), 0.978; in assay [12], 0.156; in assay [13] it was -0.0331. The composite z-score in assay [14] was 0.864; in assay [15] it was 2.21; in assay [16] it was -0.334; in the assay with Sam68 (KHDRBS1), 1.2; in [17], -0.765; in [18], 0.766. For the same compound, the z-score in assay [2] is -0.124. Besides, the composite Z-score in assay [11] is -0.83 (inactive).
